PubChem BioAssay (NCI)
Compounds without any hit were thinned out: in the full panel of roughly 79,000, 15% have a hit. Calls of active or inactive are those of the source. No stated cut-off is given here; in the data, active means growth inhibition above about 70%; inactive means the rest.

Legend:
[1] = NCI Yeast Anticancer Drug Screen. Data for the rad50 strain (AID 155);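 further: 0% = growth of vehicle-only cultures of the same strain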; settings: S. cerevisiae rad50 strain growth inhibition, active compounds read high
Procedure, shortened: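 Genetically altered yeast (DNA repair pathway); compound treatment; growth inhibition vs vehicle ctrl.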

[2] = NCI Yeast Anticancer Drug Screen. Data for the mec2-1 strain (AID 157); settings: S. cerevisiae mec2-1 strain, active compounds read high
Procedure, shortened: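 Yeast mec2-1 mutant treated with compound. Readout: growth inhibition vs vehicle controls.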

[3] = NCI Yeast Anticancer Drug Screen. Data for the sgs1 mgt1 strain (AID 161);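 further: 0% = growth of cultures given vehicle only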; settings: S. cerevisiae sgs1 mgt1 strain, active compounds read high
Procedure, shortened: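 Genetically altered yeast, compound exposure, growth inhibition relative to vehicle.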

[4] = NCI Yeast Anticancer Drug Screen. Data for the cln2 rad14 strain (AID 165);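 further: 0% = growth equal to vehicle treated cultures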; settings: S. cerevisiae cln2 rad14 strain, active compounds read high
Procedure, shortened: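 cln2 rad14 yeast strain; compound exposure; growth inhibition read vs vehicle controls.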

[5] = NCI Yeast Anticancer Drug Screen. Data for the bub3 strain (AID 167); settings: S. cerevisiae bub3 mutant strain, active compounds read high
Procedure, shortened: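 Yeast carrying a defined mutation is treated with each compound, and growth is compared with that of vehicle-exposed cells to give inhibition.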

[6] = NCI Yeast Anticancer Drug Screen. Data for the mlh1 rad18 strain (AID 175); settings: S. cerevisiae mlh1 rad18 strain growth inhibition, active compounds read high
Procedure, shortened: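 Yeast w/ defined DNA-repair lesions; compound exposure; growth vs vehicle controls → % inhibition.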

[7] = at 5.0 µM (retest, dose inferred, filed as 0.5)
[8] = at 50.0 µM (retest, dose inferred, filed as 5.0)

Measured: growth inhibition

CN(C)C(=O)SC1=C(c2c(Cl)cccc2Cl)C(=O)c2ccccc21
active: [1]; [8] 74% | [2]; at 50.0 µM 74.5% | [3]; [8] 80% | [3]; at 50.0 µM 89.7% | [4]; at 50.0 µM 87.8% | [5]; [8] 71% | [5]; at 50.0 µM 85.9% | [6]; [7] 82% | [6]; [8] 93% | [6]; at 50.0 µM 82.8%
inactive: [1]; [7] 41% | [1]; at 50.0 µM 66.3% | [2]; [7] 32% | [2]; [8] 69% | [3]; [7] 53% | [4]; [7] 33% | [4]; [8] 61% | [5]; [7] 32%

O=C(O)CCSSCCCCCS(=O)O
inactive: [1]; [7] -5% | [1]; [8] -4% | [1]; at 50.0 µM 54.9% | [2]; [7] 4% | [2]; [8] 10% | [2]; at 50.0 µM -1.9% | [3]; [7] -1% | [3]; [8] 0% | [3]; at 50.0 µM 7.95% | [4]; [7] -10% | [4]; [8] -22% | [4]; at 50.0 µM 1% | [5]; [7] -3% | [5]; [8] 9% | [5]; at 50.0 µM 13% | [6]; [7] 0% | [6]; [8] 9% | [6]; at 50.0 µM 13%

CCCCN(CCCC)CCCCNc1ccc(C)c2sc3ccccc3c(=O)c12
active: [1]; [8] 99% | [1]; at 50.0 µM 98.7% | [2]; [8] 98% | [2]; at 50.0 µM 99.2% | [3]; [7] 83% | [3]; [8] 98% | [3]; at 50.0 µM 98.8% | [4]; [8] 98% | [4]; at 50.0 µM 98.3% | [5]; [8] 98% | [5]; at 50.0 µM 98.8% | [6]; [8] 98% | [6]; at 50.0 µM 99.2%
inactive: [1]; [7] 36% | [2]; [7] 23% | [4]; [7] 18% | [5]; [7] 50% | [6]; [7] 65%

O/N=C/c1cc(Cl)cc(Cl)c1O
inactive: [3]; [7] 53% | [3]; [8] 47%
active: [1]; [7] 96% | [1]; [8] 96% | [1]; at 50.0 µM 97.7% | [2]; [7] 93% | [2]; [8] 89% | [2]; at 50.0 µM 95.1% | [3]; at 50.0 µM 98% | [4]; [7] 80% | [4]; [8] 94% | [4]; at 50.0 µM 96.7% | [5]; [7] 85% | [5]; [8] 94% | [5]; at 50.0 µM 73.5% | [6]; [7] 97% | [6]; [8] 95% | [6]; at 50.0 µM 97.8%

C[Si](C)(c1ccccc1)C1CC(=O)CC(=O)C1
inactive: [1]; [7] 41% | [1]; [8] 54% | [1]; at 50.0 µM 49.9% | [2]; [7] 26% | [2]; [8] 65% | [2]; at 50.0 µM 55.2% | [3]; [7] 47% | [3]; [8] 50% | [3]; at 50.0 µM 69.5% | [4]; [7] 29% | [4]; [8] 39% | [4]; at 50.0 µM 65.1% | [5]; [7] 38% | [5]; [8] 53% | [5]; at 50.0 µM 56% | [6]; [7] 44% | [6]; [8] 63% | [6]; at 50.0 µM 48.8%

CCN(CC)CCOC(=O)C1C(c2ccccc2)C1(c1ccccc1)c1ccccc1 (stereo not given)
active: [1]; [8] 77% | [1]; at 50.0 µM 73% | [3]; [8] 97% | [3]; at 50.0 µM 88.7% | [4]; at 50.0 µM 77.3% | [5]; [8] 85% | [5]; at 50.0 µM 75.2% | [6]; [8] 96% | [6]; at 50.0 µM 92.8%
inactive: [1]; [7] 1% | [2]; [7] 4% | [2]; [8] 63% | [2]; at 50.0 µM 62.8% | [3]; [7] 8% | [4]; [7] 3% | [4]; [8] 60% | [5]; [7] 8% | [6]; [7] 5%

O=C(O)/C(Cl)=C(\Cl)C(=O)Nc1cccc(C(F)(F)F)c1
active: [1]; [8] 99% | [1]; at 50.0 µM 99.5% | [2]; [8] 100% | [2]; at 50.0 µM 99.7% | [3]; [8] 100% | [3]; at 50.0 µM 99.7% | [4]; [8] 99% | [4]; at 50.0 µM 99.3% | [5]; [7] 88% | [5]; [8] 99% | [5]; at 50.0 µM 99.6% | [6]; [8] 99% | [6]; at 50.0 µM 99.5%
inactive: [1]; [7] 65% | [2]; [7] 56% | [3]; [7] 68% | [4]; [7] 43% | [6]; [7] 49%

O=C1CCCC/C1=C(\Br)I
active: [1]; [8] 99% | [1]; at 50.0 µM 89.1% | [2]; [8] 100% | [2]; at 50.0 µM 92.3% | [3]; [8] 100% | [3]; at 50.0 µM 91.2% | [4]; [8] 93% | [4]; at 50.0 µM 91.4% | [5]; [8] 100% | [5]; at 50.0 µM 89.1% | [6]; [8] 99% | [6]; at 50.0 µM 93%
inactive: [1]; [7] 35% | [2]; [7] 31% | [3]; [7] 28% | [4]; [7] 19% | [5]; [7] 45% | [6]; [7] 31%

Cc1ccc2c(ccc3c[n+]4c5ccccc5ccc4n32)c1
active: [1]; [7] 96% | [1]; [8] 99% | [1]; at 50.0 µM 99.4% | [2]; [7] 92% | [2]; [8] 99% | [2]; at 50.0 µM 99.5% | [3]; [7] 95% | [3]; [8] 100% | [3]; at 50.0 µM 98.7% | [4]; [7] 94% | [4]; [8] 99% | [4]; at 50.0 µM 97.3% | [5]; [7] 93% | [5]; [8] 99% | [5]; at 50.0 µM 99.3% | [6]; [7] 95% | [6]; [8] 99% | [6]; at 50.0 µM 99.2%

Cc1ccc(/C=C2\CCCc3ccccc3C2=O)cc1
active: [5]; [8] 81% | [5]; at 50.0 µM 72.3%
inactive: [1]; [7] 0% | [1]; [8] 7% | [1]; at 50.0 µM 51.3% | [2]; [7] 7% | [2]; [8] 23% | [2]; at 50.0 µM 7.9% | [3]; [7] 8% | [3]; [8] 33% | [3]; at 50.0 µM 55.8% | [4]; [7] -11% | [4]; [8] -11% | [4]; at 50.0 µM 11.3% | [5]; [7] 59% | [6]; [7] 7% | [6]; [8] 23% | [6]; at 50.0 µM 55.1%
